For some of these results: Potency and affinity values are given separately.
Tests used:
Set-up in all cases: scale not given: direction of the effect not stated beside the values
[1] = molecular target: Protein translocase subunit SecA (Escherichia coli (strain K12)) (UniProt P10408); test: Assay to Identify E. coli SecA ATPase Inhibitors; assay type: functional; conditions: 30 µM
[2] = molecular target: T1, Ubiquitin-activating enzyme e1, putative (Leishmania donovani (strain BPK282A1)) (UniProt E9BSI1); test: Leishmania donovani Ubiquitin Activating Enzyme (LdE1); assay type: functional; conditions: 30 µM
T1 sequence (whole entry): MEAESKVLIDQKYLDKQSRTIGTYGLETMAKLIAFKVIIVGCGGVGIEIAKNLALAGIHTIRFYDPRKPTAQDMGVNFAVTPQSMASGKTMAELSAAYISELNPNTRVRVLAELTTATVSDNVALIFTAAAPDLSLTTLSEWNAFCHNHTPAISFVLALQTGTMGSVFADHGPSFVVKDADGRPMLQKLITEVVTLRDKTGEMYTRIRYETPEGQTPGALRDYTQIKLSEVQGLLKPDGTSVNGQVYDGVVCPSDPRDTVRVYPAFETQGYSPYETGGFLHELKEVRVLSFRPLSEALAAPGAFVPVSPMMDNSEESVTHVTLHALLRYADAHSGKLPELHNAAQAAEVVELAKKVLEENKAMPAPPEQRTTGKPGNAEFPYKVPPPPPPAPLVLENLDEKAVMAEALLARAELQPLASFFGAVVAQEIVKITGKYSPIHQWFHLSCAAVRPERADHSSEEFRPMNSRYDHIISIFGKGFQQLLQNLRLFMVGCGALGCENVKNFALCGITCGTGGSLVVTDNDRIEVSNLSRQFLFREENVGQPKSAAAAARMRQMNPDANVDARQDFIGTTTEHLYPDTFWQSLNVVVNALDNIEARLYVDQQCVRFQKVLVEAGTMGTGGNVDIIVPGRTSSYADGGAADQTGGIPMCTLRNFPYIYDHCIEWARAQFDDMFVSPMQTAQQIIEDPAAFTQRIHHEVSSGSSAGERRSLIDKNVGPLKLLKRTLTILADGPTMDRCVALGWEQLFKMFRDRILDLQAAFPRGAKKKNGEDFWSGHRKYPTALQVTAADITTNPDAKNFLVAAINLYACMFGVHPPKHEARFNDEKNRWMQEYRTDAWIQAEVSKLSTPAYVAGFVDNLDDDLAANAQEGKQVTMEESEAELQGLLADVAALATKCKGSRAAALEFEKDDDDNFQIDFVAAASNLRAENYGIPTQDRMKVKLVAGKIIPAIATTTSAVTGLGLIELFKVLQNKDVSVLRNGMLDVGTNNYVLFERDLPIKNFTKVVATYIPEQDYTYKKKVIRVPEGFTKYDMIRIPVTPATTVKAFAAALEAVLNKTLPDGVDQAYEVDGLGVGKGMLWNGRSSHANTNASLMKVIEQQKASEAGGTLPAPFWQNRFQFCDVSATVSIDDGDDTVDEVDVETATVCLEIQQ

[3] = molecular target: AMP-activated protein kinase, AMPK (Homo sapiens) (UniProt P54646+O43741+P54619+Q9UGJ0+Q9Y478+Q13131+Q9UGI9); test: AMP-dependent Kinase enzyme assay. An in vitro enzyme assay that detects ADP turnover that is directly proportional to AMPK activity. This uses naive AMPK that is activated during the assay with MK-8722; assay type: functional; conditions: 30 µM
[4] = molecular target: Sialic acid-binding Ig-like lectin 9 (Homo sapiens) (UniProt Q9Y336); test: Hs-Siglec9 ALPHAscreen SOP 20170721; conditions: 10 µM
Sequence of Sialic acid-binding Ig-like lectin 9 (Homo sapiens) (Q9Y336 whole entry): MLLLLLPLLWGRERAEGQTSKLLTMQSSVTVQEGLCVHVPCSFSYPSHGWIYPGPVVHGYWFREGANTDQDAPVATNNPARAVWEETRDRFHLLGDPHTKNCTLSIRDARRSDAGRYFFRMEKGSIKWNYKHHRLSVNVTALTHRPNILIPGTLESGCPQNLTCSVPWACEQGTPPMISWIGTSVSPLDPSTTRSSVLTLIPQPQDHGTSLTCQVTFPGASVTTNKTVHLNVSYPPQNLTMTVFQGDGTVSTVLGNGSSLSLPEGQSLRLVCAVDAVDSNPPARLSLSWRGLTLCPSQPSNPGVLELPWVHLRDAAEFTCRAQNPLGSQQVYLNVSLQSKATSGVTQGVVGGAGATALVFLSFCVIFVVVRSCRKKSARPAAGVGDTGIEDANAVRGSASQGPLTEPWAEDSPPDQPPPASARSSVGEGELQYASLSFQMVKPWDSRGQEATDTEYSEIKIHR

[5] = test system: Trypanosoma cruzi; test: Trypanosoma cruzi phosphomannomutase and mannose-1-phosphate guanylyltransferase assay; assay type: functional; conditions: 10 µM
[6] = molecular target: T2, Arginase-2, mitochondrial (Homo sapiens) (UniProt P78540); test: in vitro enzyme assay to detect the production of urea directly proportional to the activity of Arginase II; assay type: functional; conditions: 33.3 µM; note: in the data most compounds retested in dose-response had high values
T2 sequence (whole entry): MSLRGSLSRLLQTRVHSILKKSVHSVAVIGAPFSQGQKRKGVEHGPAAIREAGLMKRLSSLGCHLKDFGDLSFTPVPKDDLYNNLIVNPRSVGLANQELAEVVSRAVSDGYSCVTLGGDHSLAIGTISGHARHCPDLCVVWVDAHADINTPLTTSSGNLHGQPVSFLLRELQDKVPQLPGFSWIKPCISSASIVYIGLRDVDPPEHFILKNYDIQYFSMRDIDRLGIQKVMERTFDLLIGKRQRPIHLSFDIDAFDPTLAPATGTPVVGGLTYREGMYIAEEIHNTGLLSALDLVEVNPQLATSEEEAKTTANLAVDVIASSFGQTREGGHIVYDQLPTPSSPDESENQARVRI

[7] = molecular target: T3, Proteasome subunit beta (Trypanosoma cruzi) (UniProt O96673); test: Trypanosoma cruzi proteasome chymotrypsin-like activity (TcProtChymo) assay.; note: in the data most compounds retested in dose-response had high values; assay type: functional; conditions: 9.37 µM
T3 sequence (whole entry): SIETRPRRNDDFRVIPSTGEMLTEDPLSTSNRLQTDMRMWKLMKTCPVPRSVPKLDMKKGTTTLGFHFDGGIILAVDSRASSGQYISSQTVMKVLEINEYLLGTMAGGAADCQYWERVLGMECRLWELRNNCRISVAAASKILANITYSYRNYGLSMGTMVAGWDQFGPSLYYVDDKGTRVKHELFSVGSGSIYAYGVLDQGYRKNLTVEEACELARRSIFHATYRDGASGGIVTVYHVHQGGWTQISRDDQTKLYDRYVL

[8] = species: Homo sapiens; test: To identify inhibition of the IFN signalling (Jak-Stat) pathway via expression of an eGFP reporter gene under the control of an IFN-stimulated response element (ISRE) containing MxA promoter.; assay type: functional; conditions: 30 µM
[9] = molecular target: T4, Tyrosyl-tRNA synthetase, putative (Trypanosoma cruzi (strain CL Brener)) (UniProt Q4DSP6); test: Trypanosoma cruzi tyrosyl tRNA synthetase (TcYRS) _High Tyrosine SOP; assay type: functional; conditions: 30 µM; note: in the data most compounds retested in dose-response had high values
T4 sequence (whole entry): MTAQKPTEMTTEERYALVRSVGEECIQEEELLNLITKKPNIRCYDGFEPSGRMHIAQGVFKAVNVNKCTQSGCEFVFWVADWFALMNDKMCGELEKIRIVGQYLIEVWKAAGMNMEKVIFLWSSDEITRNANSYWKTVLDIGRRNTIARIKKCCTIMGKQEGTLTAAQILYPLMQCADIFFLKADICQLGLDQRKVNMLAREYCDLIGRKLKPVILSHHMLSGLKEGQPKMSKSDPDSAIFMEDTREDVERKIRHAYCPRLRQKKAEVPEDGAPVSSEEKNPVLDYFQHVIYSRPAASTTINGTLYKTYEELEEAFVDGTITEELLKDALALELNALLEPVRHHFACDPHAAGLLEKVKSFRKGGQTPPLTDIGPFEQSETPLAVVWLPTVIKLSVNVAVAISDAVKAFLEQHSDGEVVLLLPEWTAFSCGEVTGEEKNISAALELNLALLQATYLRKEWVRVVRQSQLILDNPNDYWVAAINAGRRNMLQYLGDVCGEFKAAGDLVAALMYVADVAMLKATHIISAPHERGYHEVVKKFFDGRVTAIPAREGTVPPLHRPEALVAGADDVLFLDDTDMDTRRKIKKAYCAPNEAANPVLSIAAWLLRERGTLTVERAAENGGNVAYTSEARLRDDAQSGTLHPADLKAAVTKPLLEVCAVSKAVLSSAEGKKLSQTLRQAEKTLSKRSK

[10] = molecular target: T4, Tyrosyl-tRNA synthetase, putative (Trypanosoma cruzi (strain CL Brener)); test: Trypanosoma cruzi tyrosyl tRNA synthetase (TcYRS) SOP; assay type: functional; conditions: 30 µM
[11] = molecular target: Chromo domain-containing protein 1 (Saccharomyces cerevisiae (strain ATCC 204508 / S288c) (Baker's yeast)) (UniProt P32657); test: ScCHD-1 Enzyme Inhibition Assay; assay type: functional; conditions: 30 µM; note: in the data most compounds retested in dose-response had high values
Sequence of Chromo domain-containing protein 1 (Saccharomyces cerevisiae (strain ATCC 204508 / S288c) (Baker's yeast)) (P32657 whole entry, the tested form may be a part): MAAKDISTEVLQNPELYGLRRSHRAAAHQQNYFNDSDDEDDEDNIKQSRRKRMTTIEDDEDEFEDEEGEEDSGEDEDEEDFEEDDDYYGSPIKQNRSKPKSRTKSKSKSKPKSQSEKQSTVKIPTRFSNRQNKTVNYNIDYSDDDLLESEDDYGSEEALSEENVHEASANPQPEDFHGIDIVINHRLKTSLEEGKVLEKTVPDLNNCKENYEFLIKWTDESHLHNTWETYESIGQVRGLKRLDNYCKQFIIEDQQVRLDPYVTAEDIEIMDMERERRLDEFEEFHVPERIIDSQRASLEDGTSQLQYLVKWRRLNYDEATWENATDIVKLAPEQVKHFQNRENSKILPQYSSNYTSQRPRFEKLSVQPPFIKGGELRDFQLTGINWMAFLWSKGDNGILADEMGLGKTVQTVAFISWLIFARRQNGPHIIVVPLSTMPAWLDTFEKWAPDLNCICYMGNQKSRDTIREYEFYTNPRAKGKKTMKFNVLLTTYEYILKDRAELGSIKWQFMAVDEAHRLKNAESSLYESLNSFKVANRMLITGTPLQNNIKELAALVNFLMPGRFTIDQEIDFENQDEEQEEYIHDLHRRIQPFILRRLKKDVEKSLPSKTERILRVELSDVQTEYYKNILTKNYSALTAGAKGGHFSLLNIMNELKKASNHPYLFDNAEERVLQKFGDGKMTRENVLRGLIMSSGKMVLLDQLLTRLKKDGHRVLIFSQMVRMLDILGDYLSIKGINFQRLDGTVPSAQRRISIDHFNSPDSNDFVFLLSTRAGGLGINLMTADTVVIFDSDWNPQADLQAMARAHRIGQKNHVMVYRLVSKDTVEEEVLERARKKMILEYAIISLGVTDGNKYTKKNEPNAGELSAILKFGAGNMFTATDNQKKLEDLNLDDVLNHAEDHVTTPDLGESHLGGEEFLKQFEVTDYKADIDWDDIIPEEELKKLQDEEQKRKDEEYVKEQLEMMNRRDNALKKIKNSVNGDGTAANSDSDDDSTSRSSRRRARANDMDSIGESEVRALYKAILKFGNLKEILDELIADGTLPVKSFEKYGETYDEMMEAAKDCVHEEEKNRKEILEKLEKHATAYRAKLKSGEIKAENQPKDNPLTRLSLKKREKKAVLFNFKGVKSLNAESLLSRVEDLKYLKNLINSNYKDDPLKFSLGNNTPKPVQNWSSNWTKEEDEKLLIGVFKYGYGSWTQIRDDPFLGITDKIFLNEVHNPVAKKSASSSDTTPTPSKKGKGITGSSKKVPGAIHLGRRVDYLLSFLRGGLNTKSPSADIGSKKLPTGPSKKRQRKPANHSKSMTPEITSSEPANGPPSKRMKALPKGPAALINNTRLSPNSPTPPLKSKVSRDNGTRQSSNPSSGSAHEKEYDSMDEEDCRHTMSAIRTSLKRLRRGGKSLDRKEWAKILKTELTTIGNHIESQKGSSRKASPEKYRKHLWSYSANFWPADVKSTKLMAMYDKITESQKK

Sequence of Protein translocase subunit SecA (Escherichia coli (strain K12)) (P10408 whole entry): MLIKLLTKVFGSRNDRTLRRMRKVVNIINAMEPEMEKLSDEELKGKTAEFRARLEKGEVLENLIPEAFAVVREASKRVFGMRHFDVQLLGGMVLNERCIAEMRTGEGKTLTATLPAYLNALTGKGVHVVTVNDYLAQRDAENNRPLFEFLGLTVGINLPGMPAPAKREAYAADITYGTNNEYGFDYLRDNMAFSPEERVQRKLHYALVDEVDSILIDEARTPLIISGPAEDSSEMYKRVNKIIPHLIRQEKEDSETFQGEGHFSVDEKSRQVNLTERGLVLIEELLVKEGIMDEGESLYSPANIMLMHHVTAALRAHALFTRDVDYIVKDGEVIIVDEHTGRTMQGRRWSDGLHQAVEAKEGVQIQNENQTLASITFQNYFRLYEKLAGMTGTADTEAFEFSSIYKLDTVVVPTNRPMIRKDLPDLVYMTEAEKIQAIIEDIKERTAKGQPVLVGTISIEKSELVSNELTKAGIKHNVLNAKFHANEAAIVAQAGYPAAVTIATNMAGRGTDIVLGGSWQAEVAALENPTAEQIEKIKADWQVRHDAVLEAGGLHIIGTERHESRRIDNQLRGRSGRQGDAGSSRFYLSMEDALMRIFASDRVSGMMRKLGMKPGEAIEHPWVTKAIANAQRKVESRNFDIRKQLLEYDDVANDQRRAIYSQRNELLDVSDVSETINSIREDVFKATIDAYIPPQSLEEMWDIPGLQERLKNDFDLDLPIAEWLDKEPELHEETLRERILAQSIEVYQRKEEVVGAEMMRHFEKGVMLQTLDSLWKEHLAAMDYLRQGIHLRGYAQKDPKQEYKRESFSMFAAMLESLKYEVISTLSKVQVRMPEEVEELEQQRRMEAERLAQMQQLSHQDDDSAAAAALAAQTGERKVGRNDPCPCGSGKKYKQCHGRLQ

Compound	Percent Effect [1]	Percent Effect [2]	Percent Effect [3]	Percent Effect [4]	Percent Effect [5]	Percent Effect [6]	Percent Effect [7]	Percent Effect [8]	Percent Effect [9]	Percent Effect [10]	Percent Effect [11]
Cc1nc(Nc2nnc(C)s2)cc(C2CCCN2C)n1 (stereo not drawn)	-1.27%	16%	3.75%	-11.6%	-2.95%	-4.43%	15.1%	29.1%	2.13%	3.85%	-6.23%
NC(=O)c1cc(C2CCCN(C(=O)CCc3cscn3)C2)n[nH]1 (stereo not drawn)	-1.95%	0%	9.04%	3.83%	1.69%	-0.356%	1.86%	8.48%	2.91%	2.44%	-5.18%
CCCN(Cc1ccccc1)Cn1nc(C)c2c(C)onc2c1=O	-7%	10.8%	-10.2%	25.6%	4.62%	-4.81%	1.98%	8.04%	5.42%	18.5%	-13.4%
Cc1nc(CN2C[C@@H]3CN(C(=O)c4cnccn4)C[C@@H]3C2)cs1	-1.57%	5.48%	0.106%	5.75%	-1.79%	-2.79%	7.45%	7.67%	5.21%	16.1%	-3.57%
Cc1cc(NC(=O)CN2CCc3nn(C)c(=O)cc3C2)on1	-3.81%	6.94%	-63.3%	-0.594%	-1.46%	7.06%	13.9%	0.181%	-6.32%	-5.13%	-4.24%
CCCc1cc(C(=O)N(C)Cc2cnc3ccccc3n2)n(C)n1	-7.11%	5.2%	2.82%	6.76%	2.06%	11%	8.82%	7.96%	7.53%	11.1%	2.1%
Cn1cc(C[C@H]2[C@@H](O)CCN2C(=O)C2CC=CC2)cn1	-1.02%	7.79%	8.48%	-3.96%	0.69%	12.3%	17.8%	26.4%	1.06%	14.1%	-9.76%
CCn1cc(CN2CCCN(C(=O)c3ccn(C)c(=O)c3)CC2)cn1	-0.55%	20.8%	-9.71%	-17.4%	4.02%	-0.632%	10.9%	11.6%	10.5%	23.5%	-18.6%

Reference: ChEMBL document CHEMBL3988442, “University of Dundee, Small-Polar-MMV Screening Library” (2021)
